For some of these results: Entries with a potency or affinity are not part of this list. The source made the active and inactive calls. Unless noted, the rule behind the calls is not given here.
Key:
[1] = antimalarial activity against Dd2 strain (AID 2302;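 active = growth inhibition above 50% at the single 2 µM test dose, taken to imply half-maximal potency below 2 µM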;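 note: 0% = DMSO untreated growth and 100% = chloroquine plus artemisinin killed control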); settings: P. falciparum Dd2 in RBCs, LDH growth readout, 72 h; at 2 µM; stronger effect = higher value
[2] = human hepatoma cell viability loss – ATP luminescence, cytotoxicity control for P. falciparum antimalarial project, primary screen (AID 2303;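 active = inhibition above 50%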;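 note: 0% = DMSO wells and 100% = digitonin-killed cells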); settings: HepG2 viability, 24-48 h, at 10 µM, stronger effect = higher value
[3] = biological target: L-lactate dehydrogenase (Plasmodium falciparum (isolate CDC / Honduras)) (UniProt Q27743); assay: PfLDH activity inhibition – cell lysate, 3D7 strain, counter-screen for P. falciparum growth inhibition project (AID 2304);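 note: 0% = vehicle and 100% = reference inhibitor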; settings: P. falciparum 3D7 crude extract, LDH APAD/NBT absorbance; at 2 µM; stronger effect = higher value
L-lactate dehydrogenase (Plasmodium falciparum (isolate CDC / Honduras)), sequence (Q27743 whole entry, looked up): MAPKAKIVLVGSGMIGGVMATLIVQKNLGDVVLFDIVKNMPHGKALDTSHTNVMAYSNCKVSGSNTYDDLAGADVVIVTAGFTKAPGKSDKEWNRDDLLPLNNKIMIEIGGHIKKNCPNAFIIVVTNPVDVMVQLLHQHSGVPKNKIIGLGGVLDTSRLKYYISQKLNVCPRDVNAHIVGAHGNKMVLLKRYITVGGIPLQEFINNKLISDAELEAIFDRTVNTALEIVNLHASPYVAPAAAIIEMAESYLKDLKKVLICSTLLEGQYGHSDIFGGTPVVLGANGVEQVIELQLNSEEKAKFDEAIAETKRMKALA

[4] = inhibition of 3D7 malaria parasite growth – strain 3D7 (AID 2306);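 note: 0% = DMSO wells and 100% = chloroquine plus artemisinin control wells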; settings: P. falciparum 3D7 erythrocytic growth, LDH absorbance, 72 h; at 2 µM; stronger effect = higher value
[5] = biological target: Calcium-dependent protein kinase 1 (Plasmodium falciparum (isolate 3D7)) (UniProt P62344); assay: PfCDPK1 kinase inhibitors, biochemical, TCAMS library (AID 1159585; cut-off not given, nearly all actives have IC50 up to about 0.98 µM;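 note: inhibitors leave more ATP so luminescence rises with inhibition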); settings: recombinant PfCDPK1, Kinase-Glo ATP depletion luminescence
Calcium-dependent protein kinase 1 (Plasmodium falciparum (isolate 3D7)), sequence (P62344 whole entry, looked up): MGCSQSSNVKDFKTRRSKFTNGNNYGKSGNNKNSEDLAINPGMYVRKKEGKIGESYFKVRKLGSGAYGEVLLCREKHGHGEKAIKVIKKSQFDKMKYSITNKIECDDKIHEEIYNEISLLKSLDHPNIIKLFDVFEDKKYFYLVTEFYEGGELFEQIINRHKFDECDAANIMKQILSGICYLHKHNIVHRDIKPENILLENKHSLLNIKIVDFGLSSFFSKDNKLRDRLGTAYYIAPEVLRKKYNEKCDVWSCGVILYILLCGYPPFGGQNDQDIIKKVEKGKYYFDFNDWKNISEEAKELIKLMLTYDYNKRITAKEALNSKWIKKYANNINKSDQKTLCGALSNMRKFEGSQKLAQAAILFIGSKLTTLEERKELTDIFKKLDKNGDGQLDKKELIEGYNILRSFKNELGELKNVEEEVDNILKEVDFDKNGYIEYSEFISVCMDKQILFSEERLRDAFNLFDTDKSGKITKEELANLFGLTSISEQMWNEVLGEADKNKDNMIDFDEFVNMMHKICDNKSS

[6] = biological target: Plasmodium falciparum protein kinase 6 (PK6, PF3D7_1337100) (UniProt Q8IDW1); assay: PfPK6 kinase inhibitors, biochemical, TCAMS library (AID 1159586); settings: recombinant PfPK6, Kinase-Glo ATP depletion luminescence
Plasmodium falciparum protein kinase 6 (PK6, PF3D7_1337100), sequence (Q8IDW1 1-305): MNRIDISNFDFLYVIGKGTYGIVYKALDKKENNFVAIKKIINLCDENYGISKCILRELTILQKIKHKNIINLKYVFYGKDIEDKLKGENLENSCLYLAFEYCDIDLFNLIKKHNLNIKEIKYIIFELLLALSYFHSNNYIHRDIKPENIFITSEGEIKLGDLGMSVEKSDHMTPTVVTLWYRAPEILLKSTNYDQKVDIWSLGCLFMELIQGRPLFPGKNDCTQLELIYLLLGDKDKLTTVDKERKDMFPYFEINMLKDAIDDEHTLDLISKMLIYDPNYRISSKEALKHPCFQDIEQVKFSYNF

[7] = biological target: Protein kinase 7 (PK7), Plasmodium falciparum 3D7 (PF3D7_0213400) (UniProt Q7YTF7); assay: inhibition of Plasmodium PK7 catalytic activity – biochemical, TCAMS antimalarial set, Kinase-Glo luminescence (AID 1159587); settings: recombinant PfPK7, Kinase-Glo ATP depletion luminescence
Protein kinase 7 (PK7), Plasmodium falciparum 3D7 (PF3D7_0213400), sequence (Q7YTF7 1-343): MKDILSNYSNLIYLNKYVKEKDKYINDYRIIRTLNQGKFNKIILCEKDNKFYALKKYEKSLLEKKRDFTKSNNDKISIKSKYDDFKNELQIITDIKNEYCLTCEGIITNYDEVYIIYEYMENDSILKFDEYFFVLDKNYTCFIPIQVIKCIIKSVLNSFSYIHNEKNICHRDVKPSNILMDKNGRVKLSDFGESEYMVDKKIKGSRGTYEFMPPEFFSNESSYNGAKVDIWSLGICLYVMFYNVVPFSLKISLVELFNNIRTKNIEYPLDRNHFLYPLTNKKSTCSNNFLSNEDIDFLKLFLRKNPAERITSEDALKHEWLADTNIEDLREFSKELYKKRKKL

[8] = biological target: Calcium-dependent protein kinase 4 (Plasmodium falciparum (isolate 3D7)) (UniProt Q8IBS5); assay: PfCDPK4 kinase inhibitors, biochemical, TCAMS library (AID 1159588; cut-off not given, nearly all actives have IC50 up to about 0.91 µM); settings: recombinant PfCDPK4, Kinase-Glo ATP depletion luminescence
Calcium-dependent protein kinase 4 (Plasmodium falciparum (isolate 3D7)), sequence (Q8IBS5 whole entry, looked up): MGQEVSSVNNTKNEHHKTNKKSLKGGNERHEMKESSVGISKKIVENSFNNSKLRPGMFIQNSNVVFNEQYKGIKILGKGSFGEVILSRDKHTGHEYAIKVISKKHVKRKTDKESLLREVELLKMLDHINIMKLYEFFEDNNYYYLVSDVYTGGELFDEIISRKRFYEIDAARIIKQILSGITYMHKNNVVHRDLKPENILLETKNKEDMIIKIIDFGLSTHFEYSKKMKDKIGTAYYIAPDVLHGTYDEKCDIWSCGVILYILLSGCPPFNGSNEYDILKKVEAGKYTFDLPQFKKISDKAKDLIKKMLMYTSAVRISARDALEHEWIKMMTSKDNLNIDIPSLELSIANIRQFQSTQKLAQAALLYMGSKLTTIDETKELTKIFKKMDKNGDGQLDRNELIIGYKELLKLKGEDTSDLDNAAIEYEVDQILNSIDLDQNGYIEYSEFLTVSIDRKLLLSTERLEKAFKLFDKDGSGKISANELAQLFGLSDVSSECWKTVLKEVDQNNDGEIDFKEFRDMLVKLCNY

CCN(CC)Cc1cc(NC(=O)c2ccccc2O)ccc1Oc1ccc(Cl)cc1
inactive: inhibition [2] 32% | inhibition [3] 3% | outcome [5] | outcome [6] | outcome [7] | outcome [8]
active: growth inhibition [1] 88% | growth inhibition [4] 98%

COc1ccc(CN=C(N)Nc2nc(-c3ccc(OCCCn4ccnc4)cc3)cs2)cc1
active: growth inhibition [1] 67% | growth inhibition [4] 100%
inactive: inhibition [2] 15% | inhibition [3] -5% | outcome [5] | outcome [6] | outcome [7] | outcome [8]

COc1ccc2nccc(C(=O)NC3CCC(CCN4CCc5cc(C#N)ccc5C4)CC3)c2c1 (stereo not drawn)
inactive: growth inhibition [1] 1% | inhibition [2] 12% | inhibition [3] 1% | outcome [5] | outcome [6] | outcome [7] | outcome [8]
active: growth inhibition [4] 97%

Cc1[nH]c(C)c(-c2ccc(-c3ccccc3)nc2)c(=O)c1Br
active: growth inhibition [1] 95% | growth inhibition [4] 96%
inactive: inhibition [2] -3% | inhibition [3] -1% | outcome [5] | outcome [6] | outcome [7] | outcome [8]

Cc1ccc(CNC(=O)[C@H](CC(C)C)Nc2cc(C)nc(NCc3ccccc3C)n2)cc1
inactive: growth inhibition [1] 35% | inhibition [2] 3% | inhibition [3] 1% | outcome [5] | outcome [6] | outcome [7] | outcome [8]
active: growth inhibition [4] 87%

O=C(/C=C/c1ccccc1F)NC1CCC(CCN2CCc3ccc(-c4cccnc4)cc3CC2)CC1 (stereo not drawn)
inactive: growth inhibition [1] 5% | inhibition [2] 34% | inhibition [3] -4% | outcome [5] | outcome [6] | outcome [7] | outcome [8]
active: growth inhibition [4] 92%

CC(C)(C)c1nn(-c2ccccc2)c2[nH]c(=O)c(CNCCc3ccccc3)cc12
inactive: inhibition [2] -7% | inhibition [3] 0% | outcome [5] | outcome [6] | outcome [7] | outcome [8]
active: growth inhibition [1] 90% | growth inhibition [4] 94%

N#Cc1ccc(CN2CCC(Oc3ccc(NC(=O)c4cccs4)cc3Cl)C2)cc1 (stereo not drawn)
inactive: inhibition [2] 31% | inhibition [3] -2% | outcome [5] | outcome [6] | outcome [7] | outcome [8]
active: growth inhibition [1] 95% | growth inhibition [4] 96%

Clc1ccccc1OCc1ccccn1
inactive: growth inhibition [1] 2% | inhibition [2] 2% | inhibition [3] -3% | outcome [5] | outcome [6] | outcome [7] | outcome [8]
active: growth inhibition [4] 85%

Cc1nc2ccc(Nc3nccc(-c4c(-c5cccc(NC(=O)c6c(F)cccc6F)c5)nn5ccccc45)n3)cc2nc1C
active: inhibition [2] 55% | growth inhibition [4] 91%
inactive: growth inhibition [1] 45% | inhibition [3] 0% | outcome [5] | outcome [6] | outcome [7] | outcome [8]

Cc1nnsc1C(=O)Nc1cccc(-c2ccc(-c3nc4ccccc4[nH]3)cc2)c1
active: growth inhibition [1] 58% | growth inhibition [4] 100%
inactive: inhibition [2] 48% | inhibition [3] 0% | outcome [5] | outcome [6] | outcome [7] | outcome [8]

CC(=O)Oc1cc(C)ccc1C1CCN(CCCCNC(=O)c2ccc(NC(=O)c3ccc(Cl)cc3)cc2)CC1
inactive: inhibition [2] 12% | inhibition [3] -5% | outcome [5] | outcome [6] | outcome [7] | outcome [8]
active: growth inhibition [1] 57% | growth inhibition [4] 100%

CCC(C)NS(=O)(=O)c1ccc2nc(Nc3ccc(C)cc3)n(C3CCCCC3C)c2c1 (stereo not drawn)
active: growth inhibition [1] 99% | growth inhibition [4] 95%
inactive: inhibition [2] 1% | inhibition [3] 1% | outcome [5] | outcome [6] | outcome [7] | outcome [8]

O=C(Nc1cccc(Cl)c1)N(CCCn1ccnc1)Cc1csc(-c2ccc(CNCc3ccccc3)cc2)n1
inactive: growth inhibition [1] 45% | inhibition [2] 11% | inhibition [3] 4% | outcome [5] | outcome [6] | outcome [7] | outcome [8]
active: growth inhibition [4] 102%

COc1ccc(CN(C)Cc2cc(C(C)C)c(C)cc2O)cc1F
inactive: inhibition [2] 1% | inhibition [3] -4% | outcome [5] | outcome [6] | outcome [7] | outcome [8]
active: growth inhibition [1] 98% | growth inhibition [4] 98%

NC(N)=NC(=O)Nc1cc(Br)c(Br)c(Br)c1
active: growth inhibition [1] 89% | growth inhibition [4] 101%
inactive: inhibition [2] 0% | inhibition [3] 1% | outcome [5] | outcome [6] | outcome [7] | outcome [8]

CN(Cc1ccccc1)C1CCCN(c2cc(NC(=O)c3cccs3)ccn2)C1 (stereo not drawn)
inactive: inhibition [2] 2% | inhibition [3] -1% | outcome [5] | outcome [6] | outcome [7] | outcome [8]
active: growth inhibition [1] 90% | growth inhibition [4] 88%

CCCc1cc(=O)[nH]c(-n2nc(C)cc2NC(=O)CC(c2ccccc2)c2ccccc2)n1
active: growth inhibition [1] 88% | growth inhibition [4] 97%
inactive: inhibition [2] 39% | inhibition [3] 4% | outcome [5] | outcome [6] | outcome [7] | outcome [8]

NC1CCCN(Cc2ccc(-c3cccc(-c4nc5ccc(F)cc5[nH]4)c3)cc2)C1 (stereo not drawn)
inactive: inhibition [3] 1% | outcome [5] | outcome [6] | outcome [7] | outcome [8]
active: growth inhibition [1] 75% | inhibition [2] 54% | growth inhibition [4] 100%

COc1ccc(NCCCNc2ccnc3ccccc23)cc1
active: growth inhibition [4] 88%
inactive: growth inhibition [1] 17% | inhibition [2] 34% | inhibition [3] 2% | outcome [5] | outcome [6] | outcome [7] | outcome [8]

CC[C@H](C)CNC(=O)c1ccnc(-c2cccc(CN(C)C3CCN(C)CC3)c2)c1
active: growth inhibition [4] 100%
inactive: growth inhibition [1] 33% | inhibition [2] -19% | inhibition [3] -1% | outcome [5] | outcome [6] | outcome [7] | outcome [8]

COc1cc(NC2=NS(=O)(=O)c3cc(Cl)ccc3N2C)cc(OC)c1OC
active: growth inhibition [1] 100% | growth inhibition [4] 101%
inactive: inhibition [2] -6% | inhibition [3] -2% | outcome [5] | outcome [6] | outcome [7] | outcome [8]

O=C(Nc1cccc(C(F)(F)F)c1)c1cccc(S(=O)(=O)NC2CCCN(CC3CCCCC3)C2)c1 (stereo not drawn)
inactive: growth inhibition [1] 15% | inhibition [2] 18% | inhibition [3] 1% | outcome [5] | outcome [6] | outcome [7] | outcome [8]
active: growth inhibition [4] 97%

CC(=O)N/N=C/[C@H](CCc1ccccc1)NC(=O)[C@H](CC(C)C)NC(=O)c1cccc(OCCN2CCOCC2)c1
active: growth inhibition [1] 78% | growth inhibition [4] 94%
inactive: inhibition [2] 13% | inhibition [3] -6% | outcome [5] | outcome [6] | outcome [7] | outcome [8]

Cc1nc(-c2nc(N3CCC(O)CC3)ncc2-c2ccsc2)sc1C
active: growth inhibition [4] 83%
inactive: growth inhibition [1] 35% | inhibition [2] 6% | inhibition [3] -2% | outcome [5] | outcome [6] | outcome [7] | outcome [8]

COc1c(Br)cc(Br)cc1C(C)=O
inactive: growth inhibition [1] -2% | inhibition [2] 3% | inhibition [3] 1% | outcome [5] | outcome [6] | outcome [7] | outcome [8]
active: growth inhibition [4] 95%

COc1cccc(NC(=O)[C@H](C(C)C)n2c(=O)[nH]c3ccccc3c2=O)c1
inactive: inhibition [2] -1% | inhibition [3] -1% | outcome [5] | outcome [6] | outcome [7] | outcome [8]
active: growth inhibition [1] 100% | growth inhibition [4] 101%

Cc1cc(N[C@@H](CC(C)C)C(=O)Nc2ccccc2)nc(NCc2ccccc2C)n1
active: growth inhibition [1] 81% | growth inhibition [4] 101%
inactive: inhibition [2] 21% | inhibition [3] 4% | outcome [5] | outcome [6] | outcome [7] | outcome [8]

Nc1ncc(-c2ccsc2)cc1-c1nc2ccccc2[nH]1
active: growth inhibition [4] 99%
inactive: growth inhibition [1] 8% | inhibition [2] 33% | inhibition [3] -2% | outcome [5] | outcome [6] | outcome [7] | outcome [8]

COc1ccc2c(Nc3ccc(N4CCN(C)CC4)cc3)cc(C)nc2c1
inactive: growth inhibition [1] 9% | inhibition [2] 23% | inhibition [3] -2% | outcome [5] | outcome [6] | outcome [7] | outcome [8]
active: growth inhibition [4] 101%

CN1CCN(Cc2nc(-c3ccc4c(Nc5ccc(F)c(O)c5)ccnc4c3)cs2)CC1
active: growth inhibition [1] 100% | growth inhibition [4] 100%
inactive: inhibition [2] 0% | inhibition [3] 7% | outcome [5] | outcome [6] | outcome [7] | outcome [8]

CN1CCN(CC(=O)Nc2cccc(-c3ccc(-c4nc5ccc(C(F)(F)F)cc5[nH]4)cc3)c2)CC1
active: growth inhibition [1] 94% | growth inhibition [4] 102%
inactive: inhibition [2] 37% | inhibition [3] -3% | outcome [5] | outcome [6] | outcome [7] | outcome [8]

CS(=O)(=O)c1ccc(CNCc2ccc(-c3ccc(-c4nc5ccc(C(F)(F)F)cc5[nH]4)cc3)cc2)cc1
inactive: inhibition [2] 26% | inhibition [3] 3% | outcome [5] | outcome [6] | outcome [7] | outcome [8]
active: growth inhibition [1] 82% | growth inhibition [4] 101%

Cc1ccc2c(NC(=O)Nc3ccc(N(C)C)cc3)cc(C)nc2c1
active: growth inhibition [4] 98%
inactive: growth inhibition [1] 20% | inhibition [2] -6% | inhibition [3] 0% | outcome [5] | outcome [6] | outcome [7] | outcome [8]

COc1ccc(CCn2c(C3CCCCC3)nc3oc4ccccc4c(=O)c3c2=O)cc1
active: growth inhibition [1] 66% | growth inhibition [4] 91%
inactive: inhibition [2] 12% | inhibition [3] -2% | outcome [5] | outcome [6] | outcome [7] | outcome [8]

O=C(NCCCCN1CCN(CC=Cc2ccccc2)CC1)c1ccc(NC(=O)c2cc(Cl)cc(Cl)c2)cc1
active: growth inhibition [1] 63% | growth inhibition [4] 100%
inactive: inhibition [2] 26% | inhibition [3] 4% | outcome [5] | outcome [6] | outcome [7] | outcome [8]

CC(COc1ccc2c(c1)OC(C)(C)CC2c1ccccc1)NCC(O)c1cccc(Cl)c1 (stereo not drawn)
inactive: inhibition [2] 1% | inhibition [3] 3% | outcome [5] | outcome [6] | outcome [7] | outcome [8]
active: growth inhibition [1] 96% | growth inhibition [4] 98%

CC(C)(C)OC(=O)NCc1ccc(Nc2nnc(-c3ccc(OCC(=O)NCc4ccc(C(C)(C)C)cc4)c([N+](=O)[O-])c3)o2)cc1
inactive: inhibition [2] 10% | inhibition [3] -2% | outcome [5] | outcome [6] | outcome [7] | outcome [8]
active: growth inhibition [1] 82% | growth inhibition [4] 96%

COCCCNc1nc2cc(OC)c(OC)cc2c2nc(-c3ccccc3)nn12
inactive: inhibition [2] 6% | inhibition [3] -6% | outcome [5] | outcome [6] | outcome [7] | outcome [8]
active: growth inhibition [1] 97% | growth inhibition [4] 95%

CCc1c[nH]c2c(N3CCCC3=O)cc(C(=O)N[C@@H](Cc3ccccc3)[C@H](O)CNC3CCCCC3)cc12
inactive: inhibition [2] 12% | inhibition [3] -1% | outcome [5] | outcome [6] | outcome [7] | outcome [8]
active: growth inhibition [1] 98% | growth inhibition [4] 100%

COc1cc(NC(=O)C(c2ccc(Cl)cc2)C(C)C)cc(OC)c1OC (stereo not drawn)
inactive: inhibition [2] 10% | inhibition [3] -1% | outcome [5] | outcome [6] | outcome [7] | outcome [8]
active: growth inhibition [1] 100% | growth inhibition [4] 101%

Source: PubChem BioAssay
